GALR2 antag = GALR2 antagonists in receptor-expressing cells, primary screen. Galanin receptor type 2 (Homo sapiens), O43603. antagonist mode. inhibition, % at 4 µM. 140,000 tested, 0.39% active; in the data active = inhibition above about 27%;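 also: cells stimulated with galanin 1-16 at roughly its EC80; 0% = agonist challenge control and 100% = basal control without agonist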
GALR2 ag = GALR2 receptor agonists, primary screen, cell-based; activation, % (no concentration beside the values); AID 803, 2007; Galanin receptor type 2 (Homo sapiens), O43603; 140,000 tested, 0.48% active; GALR2-expressing cells, agonist activation read-out; in the data active = activation above about 5%, passing the limit was not always enough;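 also: 0% = vehicle buffer wells and 100% = reference agonist at full effect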
MRP resist rev = reversal of MRP1-mediated doxorubicin resistance, primary screen, H69AR cells, doxorubicin co-treatment. H69AR cells + 2 uM doxorubicin, CellTiter-Glo, 72 h. differential viability (reversal), % at 10 µM. AID 602, 2007. 85,000 tested, 0.04% active;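 active = viability drop by adding the cancer drug above about 55%, with treated viability meeting a 40% cutoff, limit read from the data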;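 also: viability without doxorubicin minus viability with 2 µM doxorubicin for each compound; larger differential means the compound sensitizes cells more to doxorubicin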
S1P2 blocker = human S1P2 receptor antagonists, primary screen, cell-based; Sphingosine 1-phosphate receptor 2 (Homo sapiens), O95136; cell-based S1P2 antagonist assay, inhibition at 5 uM; inhibition, % at 5 µM; 97,000 tested, 0.21% active; in the data active = inhibition above about 45%;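 also: CRE beta-lactamase reporter cells expressing human S1P2 stimulated with S1P; 0% = agonist at EC80 alone and 100% = agonist plus reference antagonist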
Target sequence (O95136 whole entry, looked up): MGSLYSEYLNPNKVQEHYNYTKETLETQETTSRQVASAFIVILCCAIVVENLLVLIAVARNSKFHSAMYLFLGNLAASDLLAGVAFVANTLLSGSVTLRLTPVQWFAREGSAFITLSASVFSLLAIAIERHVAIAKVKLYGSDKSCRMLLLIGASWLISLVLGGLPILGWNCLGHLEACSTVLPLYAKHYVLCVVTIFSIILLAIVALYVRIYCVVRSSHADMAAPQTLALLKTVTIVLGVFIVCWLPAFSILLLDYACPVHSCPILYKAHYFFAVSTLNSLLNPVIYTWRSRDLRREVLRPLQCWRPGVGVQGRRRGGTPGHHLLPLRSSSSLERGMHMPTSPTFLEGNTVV
MRP-1 activ = H69AR viability gain despite doxorubicin, primary screen, MRP-1 activator project, H69AR cells, CellTiter-Glo; viability rescue; viability increase, % at 10 µM; 140,000 tested, 0.61% active; AID 799, 2007;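 active = viability gain under doxorubicin at or above a set limit, the compound median plus 3 SD, cut at about 4.7% in these data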;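 also: MRP-1 overexpressing cells given doxorubicin 25 µM after compound pretreatment; 18-22 h compound pretreatment then 72 h with doxorubicin before readout; 0% = doxorubicin-only wells and 100% = vehicle-treated cells without doxorubicin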
S1P2 ag = S1P2 receptor agonists, primary screen, cell-based; S1P2-expressing cell line, agonist reporter read-out; activation, % at 4.5 µM; Sphingosine 1-phosphate receptor 2 (Homo sapiens), O95136; 97,000 tested, 0.46% active; AID 729, 2007; in the data active = activation above about 16%;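 also: 0% = vehicle low control and 100% = maximal reference agonist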
GALR2 agon conf = GALR2 agonists, retest of hits, confirmation, cell-based; GALR2-expressing cells, agonist activation; 460 tested, 10% active; shares compounds with GALR2 ag; activation, % at 5.6 µM; in the data active = activation above about 8.4%;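 also: 0% = buffer-only vehicle wells and 100% = full reference agonist response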
BLA activ ctr = activators of NFAT-driven beta-lactamase reporter, confirmation, counter-screen for GALR2 agonist project, CHO NFAT-bla cells, FRET readout; shares compounds with GALR2 ag; beta-lactamase FRET activation; activation, % at 5.6 µM; 460 tested, 10% active; AID 865, 2007;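 active = activation above the screen-wide mean activation plus 3 SD, cut at about 8% in these data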;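 also: 0% = DMSO with PBS wells and 100% = thapsigargin positive control wells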
* marks the source's active call; other numbers are inactive results; . = not tested or not shown. The list is not random: actives were taken first. Their share in the collection is about 1.8%.

SMILES	GALR2 antag	GALR2 ag	MRP resist rev	S1P2 blocker	MRP-1 activ	S1P2 ag	others
Cc1cc(C)cc(N2C(=O)NC(=O)/C(=C/c3cccn3-c3ccc(Cl)cc3)C2=O)c1	-1	-1	.	.	-3	.
CC(C)CCNC(=O)c1c(N)n(Cc2ccc3c(c2)OCO3)c2nc3ccccc3nc12	-12	10	2	-98	-2	129*
O=[N+]([O-])c1ccc(C2[C@H]3C(c4ccccc4)=NC4(CCCC4)N23)cc1 (stereo partly drawn)	-13	0	.	.	-1	.
C[C@H]1CCC/C=C/C2C[C@H](O)CC2[C@H](O)/C=C/C(=O)O1 (stereo partly drawn)	49*	-1	.	.	-4	.
COCCCn1c(N)c(C(=O)OCCOC)c2nc3ccccc3nc21	8	1	3	.	-1	.
N#CCP(=S)(c1ccccc1)c1ccccc1	14	1	.	.	-2	.
CC(=NCCN1CCCCC1)c1c(O)[nH]c(=O)[nH]c1=O	5	-1	-4	-1	-1	-6
Nc1c(C(=O)NCc2ccco2)c2nc3ccccc3nc2n1CCN1CCCCC1	-11	8	-6	-1	-6	28*
COc1ccc(Cn2c(N)c(C(=O)NCc3ccco3)c3nc4ccccc4nc32)cc1OC	-9	2	-21	-21	-5	7
CC(C)CNC(=O)c1c(N)n(Cc2ccco2)c2nc3ccccc3nc12	-24	17*	-17	-65	-5	33*
CC(C)CNC(=O)c1c(N)n(Cc2ccc3c(c2)OCO3)c2nc3ccccc3nc12	-37	40*	-26	-140	-6	67*
CC(C)c1ccc(N2C(=O)NC(=O)/C(=C/c3cnc(-c4ccccc4)nc3)C2=O)cc1	-8	1	.	.	-2	.
Cc1cc(OCC(=O)Nc2c(C)n(C)n(-c3ccccc3)c2=O)c2c3c(c(=O)oc2c1)CCC3	.	.	2	.	.	.
COc1ccc(-c2csc(NC(=O)COC(=O)Cc3ccccc3)n2)cc1OC	12	0	.	.	0	.
CCCNC(=O)c1c(N)n(Cc2ccco2)c2nc3ccccc3nc12	-8	18*	-26	-24	-3	13	GALR2 agon conf=5;BLA activ ctr=11*
Nc1c(C(=O)NC2CCCC2)c2nc3ccccc3nc2n1CC1CCCO1 (stereo not drawn)	-13	33*	-27	-56	-3	44*
O=C(COc1ccc(Br)cc1)N1CCN(C2CCCC2)CC1	-5	-1	12	9	7.6*	-5
CC(C)CCn1c(N)c(C(=O)NCc2cccs2)c2nc3ccccc3nc21	0	3	-27	-27	-2	15
COCCNC(=O)c1c(N)n(CCC(C)C)c2nc3ccccc3nc12	-13	16*	-26	-34	-2	16*
COc1cc2c(cc1OC)CN(c1ccc([N+](=O)[O-])c(C(F)(F)F)c1)CC2	-3	0	.	.	1	.
CSc1ncc(/C=C2/C(=O)NC(=O)N(c3ccc(C(C)C)cc3)C2=O)cn1	-2	5.1*	.	.	-3	.
Cc1ccc(C2=NC(C)(C)N3C2C3c2ccc([N+](=O)[O-])cc2)cc1 (stereo not drawn)	2	10*	.	.	-2	.	GALR2 agon conf=-1;BLA activ ctr=-2
c1ccc(-c2[nH]c[n+](CC3CO3)c2-c2ccccc2)cc1 (stereo not drawn)	7	0	.	.	-2	.
CC(C)c1oc(=O)cc2c1[C@@H](O)[C@H]1OC(=O)[C@@]3(C)C[C@@H](O)[C@@H](O)[C@@]2(C)C13 (stereo partly drawn)	-11	0	.	.	-3	.
COc1cc(CN2CCN(c3cc(C)ccc3C)CC2)ccc1O	7	49*	2	1	-2	-7	GALR2 agon conf=-1;BLA activ ctr=-2
SMILES	GALR2 antag	GALR2 ag	MRP resist rev	S1P2 blocker	MRP-1 activ	S1P2 ag	others
CCCCNC(=O)c1c(N)n(CCCOC)c2nc3ccccc3nc12	-15	9.4*	.	.	-5	.	GALR2 agon conf=4;BLA activ ctr=14*
COCCCNC(=O)c1c(NC(=O)c2ccco2)n(Cc2ccccc2)c2nc3ccccc3nc12	5	9	-12	18	-4	1	GALR2 agon conf=2;BLA activ ctr=2
CCNC(=O)NC(=O)C(C)OC(=O)c1c(C)nn(Cc2ccccc2Cl)c1Cl (stereo not drawn)	8	1	.	.	1	.
Cc1ccc2nc3c(cc2c1)CC1(C(=O)N(C)C(=O)N(C)C1=O)C1COCCN31 (stereo not drawn)	-9	0	3	9	-2	0
CN(C)C(=O)Oc1ccc(OC(=O)c2ccccc2)cc1	-12	-1	-27	12	8.2*	-5
Nc1c(C(=O)OCC2CCCO2)c2nc3ccccc3nc2n1Cc1cccs1 (stereo not drawn)	15	0	-34	-11	-2	1
CN1/C(=C\C=Nc2ccccc2)C(C)(C)c2ccccc21	1	-2	.	0	-5	-6
C[C@H]1CCC[C@@H](O)CCC/C=C/c2cc(O)cc(O)c2C(=O)O1	11	-4	2	10	-2	-5
CCn1nc(-c2ccccc2)nc2c(=O)n(C)c(=O)nc1-2	95*	4	.	.	-1	.
Cc1cccc(N2C(=O)NC(=O)/C(=C\c3cccn3-c3ccc(Cl)cc3)C2=O)c1	8	-1	.	56*	-3	-6
O=C(Nc1ccc(F)cc1)c1c(O)c2c(n(Cc3ccccc3)c1=O)CCCC2	1	-2	.	.	9.0*	.
Cc1ccc2nc3c(cc2c1)CC1(C(=O)N(C)C(=O)N(C)C1=O)C1CCCCN31 (stereo not drawn)	9	-2	-16	22	5.8*	-6
OC1(c2ccccc2F)CC2CCC(C1)N2CCN1CCOCC1 (stereo not drawn)	-2	-2	-4	11	-1	-12
COC(=O)C(O)(c1c(C)[nH]c2ccccc12)C(F)(F)F (stereo not drawn)	13	-2	-23	20	-3	-5
CC(C)OCCCNC(=O)c1c(N)n(Cc2cccs2)c2nc3ccccc3nc12	-11	29*	-6	.	-4	.
CN1/C(=C\C=C\C2=[N+](C)c3ccc4ccccc4c3C2(C)C)C(C)(C)c2ccccc21	-51	1	0	95*	-6	-5
O=C1CC(N2CCC(n3c(=O)[nH]c4ccccc43)CC2)C(=O)N1c1ccc(F)cc1 (stereo not drawn)	20	-1	3	23	6.2*	-3
CCCCC1C(=O)NC(=S)NC1=O	9	-1	.	.	-1	.
